Screening results: PubChem BioAssay, National Center for Advancing Translational Sciences (NCATS)
FLuc modulator – firefly luciferase modulation, counter-screen for miR-21 project; 360,000 tested, 6.9% active; AID 588342; Potency, µM (titrated, usually from 57.5 µM), for inactives: top-dose activity change, negative = inhibition, actives largely listed as inhibitors; purified FLuc, Km substrates, luminescence inhibition;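 also: plate controls were vehicle for no effect and reference inhibitor for full effect; nearly all actives have a fitted effect of over 55% in size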
Target sequence (P08659 whole entry, looked up): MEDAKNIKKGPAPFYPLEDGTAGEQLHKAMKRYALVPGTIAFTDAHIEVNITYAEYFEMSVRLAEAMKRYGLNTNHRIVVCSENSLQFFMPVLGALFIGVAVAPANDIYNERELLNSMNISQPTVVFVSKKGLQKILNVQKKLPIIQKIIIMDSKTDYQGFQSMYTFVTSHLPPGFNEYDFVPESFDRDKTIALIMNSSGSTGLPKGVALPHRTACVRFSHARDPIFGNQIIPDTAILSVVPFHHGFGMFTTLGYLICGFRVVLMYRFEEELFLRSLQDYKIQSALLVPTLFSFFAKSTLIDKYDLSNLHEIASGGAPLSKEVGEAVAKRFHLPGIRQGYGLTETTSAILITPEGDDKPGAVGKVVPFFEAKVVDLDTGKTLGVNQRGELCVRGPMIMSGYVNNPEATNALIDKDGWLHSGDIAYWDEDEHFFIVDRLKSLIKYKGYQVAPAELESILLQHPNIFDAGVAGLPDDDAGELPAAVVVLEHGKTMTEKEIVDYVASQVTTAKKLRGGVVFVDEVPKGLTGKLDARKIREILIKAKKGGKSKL
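Purified P. pyralis luciferase (10nM final) with 10uM D-luciferin and 10uM ATP (Km levels) in 50mM Tris acetate pH 7.5, 10mM Mg acetate, 0.01% Tween-20, 0.05% BSA; qHTS 6-point titration, ~60 µM downward; luminescence read.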
Rab9 promoter act – activates the Rab9 promoter | Huh7 Rab9 promoter-luciferase reporter, luminescence, 24 h | 320,000 tested, 2.8% active | Potency, µM (highest dose often 9.22 µM), without a hit: top-dose activation, negative = inhibition, usual class: activators | AID 485297; also: % of control where 0% means no effect; nearly all actives have a fitted effect of over 60% in size
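Luminescence read-out: Huh7 cells stably expressing Rab9-luciferase, treated 24 h with compound at 37 °C, then lysed with luciferase reagent for 10 min at ambient before reading.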
SMN2 splice enh – SMN2 splice variant enhancement; Potency, µM (highest dose often 46.1 µM), for the others: top-dose activity change, positive = activation, most hits filed as activators; 210,000 tested, 2.8% active; HEK293 SMN2-luciferase splicing reporter, luminescence, 30-36 h; also: % of control where 0% means no effect; nearly all actives have a fitted effect of over 55% in size
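HEK293 cells carry an SMN2 minigene-luciferase reporter in which exon 7 inclusion puts luciferase in frame. Cells were seeded at 2000 cells/well, attached for 10-12 hours, then exposed to compounds for 30-36 hours at 37C before ONE-Glo luminescence.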
KinaseGlo FLuc – Kinase-Glo luciferase inhibition (counter-screen). Q27757. AID 1379. Kinase-Glo luciferase, ATP luminescence, 8 min. Potency, µM (top dose mostly 38.3 µM), for the others: at the top dose activity change, negative = inhibition, hits mostly inhibitors. 200,000 tested, 0.28% active; also: % is scaled to controls: 0 for no effect and ±100 for the full control effect; nearly all actives have a fitted effect of over 60% in size
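Compound is pinned into ATP-containing buffer (10 uM ATP, imidazole pH 7.2, 7 mM MgCl2). Kinase-Glo luciferase reagent is then added. Light output is recorded following an 8-min room-temperature incubation.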
NPC1 prom act – activates the NPC1 promoter | AID 485313 | 320,000 tested, 2.4% active | Potency, µM (doses to about 9.22 µM), inactives show top-dose activation, hits mostly activators | Huh7 NPC1 promoter luciferase reporter, 24 h; also: % of control where 0% means no effect; nearly all actives have a fitted effect of over 60% in size
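Luciferase expression driven by the NPC1 promoter was measured in stably transfected Huh7 cells after a 24 h compound incubation, using a luciferase reagent and a luminescence read.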
* hit, by the source's call; u = inconclusive; x = not tested or not shown; [ ] = remark or other dose. Only some compounds are listed: those with a hit (about 7.3% of all), similar ones and a draw of the others. Calls follow the shape of the dose curve; as a rule, active = well fitted curve in the direction sought with a large enough effect; inconclusive = small, poorly fitted or top-dose-only effect, or another doubt; inactive = no such curve, though single readings can be large; an effect the other way counts as inactive or inconclusive. Potency is read from the fitted curve at half-maximal effect.

SMILES | FLuc modulator | Rab9 promoter act | SMN2 splice enh | KinaseGlo FLuc | NPC1 prom act
CC(=O)c1cccc(NC(=O)c2cnn3ccccc23)c1 | 12µM* | 3.2µM* | x | u | 5µM*
CCOC(=O)c1cnc2ccc(C)cc2c1Sc1ccccc1 | u | 1% | -8% | 2% | 2%
O=C(Nc1ccc(Br)cc1)C1OCCc2ccccc21 (configuration not stated) | 17µM* | u | x | x | 24%
Cc1cc(C)cc(N2C(=O)CS(=O)(=O)C23C(=O)N(Cc2ccccc2)c2ccccc23)c1 (configuration not stated) | -7% | x | x | x | x
O=C(COc1ccc2ccccc2c1Br)Nc1cccnc1 | 4.8µM* | 3% | x | x | u
O=C(CCC1N=C2c3ccccc3N=C(SCC(=O)Nc3ccccc3F)N2C1=O)NCc1ccccc1 (configuration not stated) | -10% | x | 1% | x | x
S=C(Nc1ccc(Oc2ccc(NC(=S)NC3CCCCC3)cc2)cc1)NC1CCCCC1 | 0% | -2% | -44% | -2% | -9%
Cc1cc(NCCOCCO)n2ncc(-c3ccc(Cl)cc3)c2n1 | 1.3µM* | 0.89µM* | 10µM* | -2% | 1.3µM*
CCCCc1nc2cc(C(=O)N3CCC(OCCOC)CC3)ccc2o1 | u | 15% | x | x | 18%
CN1CCC(Oc2ccc(Sc3ccccc3)cc2)CC1 | 12µM* | 21% | 6% | -3% | 18%
Cc1ccc(SC[C@H](CC(C)C)N2CCN(C)CCC2=O)cc1 | 15µM* | 3.5µM* | x | x | u
COc1ccc(COc2ccc3ccc(=O)oc3c2)cc1 | 11µM* | 2.8µM* | x | x | 4µM*
O=C(N/N=C/c1ccccn1)c1cc(Br)ccc1O | 15µM* | 7% | x | x | -1%
Cc1c(C(=S)Nc2ccccc2)cnn1-c1ccc([N+](=O)[O-])cc1 | -11% | -4% | -8% | 3% | -1%
Cc1cc(-c2ccc(C)c(S(=O)(=O)NCc3cccs3)c2)on1 | 0% | x | x | x | x
CCCCc1nc2cc(C(=O)N3CCCCC3C(=O)OC)ccc2o1 (configuration not stated) | 15µM* | 2.8µM* | x | x | u
CCCCOc1ncnc2c1[nH]c1ccccc12 | 11µM* | -13% | -77% | -3% | -5%
c1ccc(N2CCN(c3ncccn3)CC2)cc1 | -13% | 24% | 23% | 2% | 5%
Oc1ccc(-c2nnc(SCc3ccccc3)o2)cc1 | 27µM* | 9% | x | x | u
Cc1cc(C)cc(NC(=O)c2cc(S(=O)(=O)N3CCOCC3)cn2C)c1 | -2% | x | x | x | x
O=[N+]([O-])c1ccc(-c2nn(-c3ccccc3)cc2/C=N/n2c(-c3ccncc3)n[nH]c2=S)cc1 | 0% | 0% | x | x | 1%
O=C(OCc1nnc(-c2ccc(Br)cc2)o1)c1ccco1 | 21µM* | 0% | x | x | -3%
COC(=O)C(C)N1C(=O)S/C(=C/c2cc(C)n(C(C)C)c2C)C1=O (configuration not stated) | 13µM* | 3.2µM* | 14% | -3% | 1%
O=C(Nc1ccc(Cl)c(Cl)c1)N1CC=CCC1 | 12µM* | 3.5µM* | u | -3% | 2.5µM*
COc1ccc(CNCc2c(C(=O)O)c(C)n(Cc3ccccc3C)c2C)cc1OC | -1% | x | 22% | x | x
SMILES | FLuc modulator | Rab9 promoter act | SMN2 splice enh | KinaseGlo FLuc | NPC1 prom act
CCOC(=O)c1cc(=O)n2c(nc3ccccc32)[nH]1 | 24µM* | u | x | x | 28%
CC1N=C2c3ccccc3N=C(SCC(=O)NCc3ccc(Cl)cc3)N2C1=O (configuration not stated) | 6% | x | x | x | x
Cc1cccc(N(C)C(=O)c2cc3cc4ccc(C)cc4nc3o2)c1 | 15µM* | 13% | 8.9µM* | 0% | -3%
Cc1nc(/C=C/c2ccccc2)cc(/C=C/c2ccccc2)n1 | 19µM* | 2% | 24% | 17% | 1%
COc1ccc(NC(=O)COc2ccc3c(c2)OCO3)cc1 | u | 11% | x | x | 15%
Cc1ccc2nc3ccc(N4CCN(C)CC4)nn3c(=O)c2c1 | 6µM* | 3.5µM* | x | -4% | 1.6µM*
CCOC(=O)c1cccc(NC(=O)c2cnc3ccccc3n2)c1 | 17µM* | 2µM* | x | x | u
COc1ccc(C(=O)Nc2nc(N)n(-c3ccccc3)n2)cc1OC | -10% | -6% | -2% | -5% | 9%
CN(C)c1ccc(/C=N/NC(=O)c2ccccc2Cl)cc1 | 17µM* | 13% | 22µM* | 5% | -1%
CCOc1ccc(CNc2nc3ccccc3n2C)cc1 | 12µM* | 2µM* | x | x | 3.2µM*
Cc1sc(NC(=O)/C=C/c2ccco2)c(C(=O)O)c1C | 5.4µM* | u | x | x | u
CC(=O)c1cccc(N=Nc2c(C)[nH]c3ccccc23)c1 | 24µM* | 4% | 4% | -3% | 2%
Cc1nc2cc(NC(=O)Nc3ccccc3Cl)ccc2n1C | 0.38µM* | 0.89µM* | x | u | 0.089µM*
CCn1nc(C)c(Br)c1-c1nc(CS(=O)(=O)c2ccsc2)no1 | -18% | 8% | x | x | 12%
CCOC(=O)c1c(C)[nH]c(C)c1S(=O)(=O)N(C)CC(=O)N1CCN(c2cccc(C)c2C)CC1 | 3% | x | x | x | x
CCOC(=O)c1cccc(NC(=O)CC2C(=O)N(c3ccc(F)cc3)C(=O)N2C(C)C)c1 (configuration not stated) | 2% | x | x | x | x
O=C(NNC1=NCCCCC1)Nc1ccc(Cl)cc1 | u | u | x | x | 21%
COc1ccc2c(OC)cc(-c3ccccc3)nc2c1 | -22% | 1% | -35% | 2% | -6%
Nc1ccn(Cc2ccccc2)n1 | u | -1% | -5% | 0% | -5%
O=C(Cn1nnc2ccccc21)c1ccc(Br)cc1 | 24µM* | u | x | x | 30%
COc1cc(C)ccc1OCc1cc(C(=O)NC(C)Cn2cncn2)no1 (configuration not stated) | u | 1.6µM* | x | x | 2.2µM*
O=C(O)c1cc(-c2ccc(-c3ccc(F)cc3)o2)nc2ccccc12 | 0.13µM* | 0.89µM* | x | x | 2.5µM*
CCOC(=O)C1=C(Cc2ccc(C)cc2)C(=O)c2ccccc2C1=O | 13µM* | -12% | -98% | -3% | -5%
Cc1sc2nc(SCC(=O)Nc3ccc(S(=O)(=O)NCCCC(=O)O)cc3)[nH]c(=O)c2c1C | 17µM* | -12% | x | x | -6%
CCN1CCN(c2ccc(NC(=O)c3ccccc3F)cc2Cl)CC1 | u | u | 10µM* | 0% | u
CCc1nnc2c(Nc3cccc(F)c3)nc3ccc(C(=O)c4ccccc4)cc3n12 | -2% | x | -3% | x | x
O=C(Nc1ccccc1)c1ccc(CSc2ccccn2)cc1 | 2.1µM* | 1.6µM* | 22µM* | 11µM* | 1.3µM*
O=C(COC(=O)c1ccco1)Nc1nc2c(F)c(F)c(F)cc2s1 | 1% | -4% | x | x | 2%
